{"source": "the supplement of paper PMC11417369", "note": "± gives the standard deviation of the averaged measurements. In all, about 25,000 sequences were measured (“ln(normalized median fluorescence intensity)”: median about 10, highest 2% from about 12 on). This excerpt belongs to a sample that is enriched for the highest values."}
{"system": "PfAP2-G AP2 domain (GST-tagged)", "test": "gcPBM binding intensity (ln(normalized median fluorescence intensity)); higher = stronger DNA binding", "method_in_brief": "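DNA-binding domains from P. falciparum, fused to GST and produced in E. coli, were put on an Agilent 4 × 180k double-stranded probe array for 1 h in 1× PBS holding 1% milk, 0.2 mg/ml BSA, 0.5% salmon testes DNA and 0.03% Triton X-100. Probes were primer-extended, 36 bp long and drawn from intergenic genomic regions, with negative controls included. After Alexa488 anti-GST antibody detection and a 488 nm scan, binding intensity was set as the highest Masliner-normalised natural-log median intensity across replicate spots of either probe orientation.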"}
{"sequence": "ATTTGCTTTTATTTTACACACTTGCTCCTGTTGTAC [CACACA_site1088]", "gcPBM binding intensity (ln)": "10.9 ± 0.42"}
{"sequence": "TTATACATATTTATATGTACGTAATATAATATTAAT [XGTACX_site6520]", "gcPBM binding intensity (ln)": "11.3 ± 0.91"}
{"sequence": "AATATATATGAAAAAAGTACTCAAGGAATAAAAAAA [XGTACX_site7720]", "gcPBM binding intensity (ln)": "11.3 ± 0.67"}
{"sequence": "CCATGTCAAACATTTGCACACAAAAAAATAAAAATT [CACACA_site4546]", "gcPBM binding intensity (ln)": "10.2 ± 0.31"}
{"sequence": "GCGTAATCTATTTGCACACTTATTTGTTCTTAAAAA [CACACA_site672]", "gcPBM binding intensity (ln)": "10.2 ± 0.14"}
{"sequence": "TAAAATTTTTTATTCACACAAATATAGTTATATATA [CACACA_site5348]", "gcPBM binding intensity (ln)": "9.81 ± 0.16"}
{"sequence": "TTGCCCATTTCATTAACACACAAATGTTTATATTCT [CACACA_site4569]", "gcPBM binding intensity (ln)": "10.17 ± 0.071"}
{"sequence": "TTATAAAATTACTTGGTGCATTAGAATATTTCAATA", "gcPBM binding intensity (ln)": "10.1 ± 0.3"}
{"sequence": "AAACAAAATGGTAACACACACATATATAAATATGTA [CACACA_site6994]", "gcPBM binding intensity (ln)": "10.2 ± 0.35"}
{"sequence": "TTATATATTTTTAGGTGTACTTTTTTTTTTTTTTTT [XGTACX_site8164]", "gcPBM binding intensity (ln)": "11.7 ± 0.91"}
{"sequence": "AAAAGAAATATTTATACACACACACTAACATATATA [CACACA_site8580]", "gcPBM binding intensity (ln)": "10.09 ± 0.035"}
{"sequence": "AACAATTAGAACTTTGCACACTTCTATATATTTTGT [CACACA_site674]", "gcPBM binding intensity (ln)": "9.91 ± 0.2"}
{"sequence": "AATTTTATTTAATTTTTTTGGGAAATGATAAAATTT [CACACA_negctrl_site934]", "gcPBM binding intensity (ln)": "9.88 ± 0.2"}
{"sequence": "CTATTTTGGATGTGTACACATATATATATTTATATT [CACACA_site5706]", "gcPBM binding intensity (ln)": "11.7 ± 0.85"}
{"sequence": "ATGTAGGTTAATTATTGTACGTAGGGGGTGTATATT [XGTACX_site3973]", "gcPBM binding intensity (ln)": "11.8 ± 1.2"}
{"sequence": "GATACACCAAATAACTGTACGCACGTGTAATATTAA [XGTACX_site3441]", "gcPBM binding intensity (ln)": "11.6 ± 0.83"}
{"sequence": "TTCAGTGTATACATATGTACATATATATATATATAT [XGTACX_site1621]", "gcPBM binding intensity (ln)": "11.3 ± 0.56"}
{"sequence": "AAAAAAAAAAAAAGTACACACTTTTGCGTACAAGTA [CACACA_site5672]", "gcPBM binding intensity (ln)": "11.9 ± 0.83"}
{"sequence": "TAAAATGAAGGAATATGTACATAAATAAACATATAT [XGTACX_site6266]", "gcPBM binding intensity (ln)": "11.2 ± 0.63"}
{"sequence": "ATAAATAAATAAAAGCGTACATATATATAAAATATA [XGTACX_site8107]", "gcPBM binding intensity (ln)": "11.6 ± 0.88"}
{"sequence": "TGAATATAACAAATATGTACTTAAAATTGTTATATT [XGTACX_site5679]", "gcPBM binding intensity (ln)": "11.1 ± 0.76"}
{"sequence": "AATATAAATAAAAACACACACACACCCATATATATA [CACACA_site2267]", "gcPBM binding intensity (ln)": "10.1 ± 0.32"}
{"sequence": "CAAAAAGGAATGTATGCACACAATTGATTTTAACTC [CACACA_site1468]", "gcPBM binding intensity (ln)": "10 ± 0.13"}
{"sequence": "ATTGTTTTTTTTTCTTTGTGGAATGAATGAATATAT [XGTACX_negctrl_site603]", "gcPBM binding intensity (ln)": "10 ± 0.19"}
{"sequence": "TTTATATTTAAAAGGATGCACTACAAATTCTAAATA", "gcPBM binding intensity (ln)": "10.3 ± 0.3"}
{"sequence": "ATATTATATTGGATGTTGCACTTAACAAAAGGATAT [GTGCAC_site9478]", "gcPBM binding intensity (ln)": "10.2 ± 0.23"}
{"sequence": "ACATATGACTATAATACACACTTGTATTATTAATAT [CACACA_site6951]", "gcPBM binding intensity (ln)": "9.98 ± 0.13"}
{"sequence": "ATATAATAGTTATATTGTACATAAATTATACACCTT [XGTACX_site628]", "gcPBM binding intensity (ln)": "11 ± 0.5"}
{"sequence": "ACATTCATAAAAAAAAGTACATTTTTTATAAAAGAA [XGTACX_site6197]", "gcPBM binding intensity (ln)": "11.4 ± 0.75"}
{"sequence": "CACCCACCCACATACACACACATACACATATATATA [CACACA_site1722]", "gcPBM binding intensity (ln)": "10.2 ± 0.25"}
{"sequence": "TGATAACCTCACAAATGTACGTACGGGGCTAGCATT [XGTACX_site4157]", "gcPBM binding intensity (ln)": "11.4 ± 0.78"}
{"sequence": "TAATTTATAAAAAATTGTACATTAAACATATATATA [XGTACX_site5164]", "gcPBM binding intensity (ln)": "10.8 ± 0.56"}
{"sequence": "ATAACAAAATAAAACACACACACAAATGTACAGATA [CACACA_site5358]", "gcPBM binding intensity (ln)": "11.1 ± 0.72"}
{"sequence": "ATAATGACTAAATTTAAACACACAAGGGGAGTTTAC [CACACA_site8209]", "gcPBM binding intensity (ln)": "9.725 ± 0.007"}
{"sequence": "ATAAAATATAAAAAAAGTACAAAAAAAAAAAAAAAA [XGTACX_site6657]", "gcPBM binding intensity (ln)": "11.2 ± 1.1"}
{"sequence": "ACATATATATATATGTGTACATATTTATACAACAAT [XGTACX_site6660]", "gcPBM binding intensity (ln)": "11.6 ± 0.78"}
{"sequence": "ATATATATATATATATGTACATATTTGATTTTTCTT [XGTACX_site8171]", "gcPBM binding intensity (ln)": "11.1 ± 0.79"}
{"sequence": "TCTATAAAGGAATATACACACATATATATATATATA [CACACA_site410]", "gcPBM binding intensity (ln)": "9.9 ± 0.32"}
{"sequence": "ATATATACCTATATTACACACTTCTTATTCTAAGAA [CACACA_site7421]", "gcPBM binding intensity (ln)": "9.865 ± 0.092"}
{"sequence": "TTTTACAAATGTTTTACACACACATAATTGTATCAA [CACACA_site4166]", "gcPBM binding intensity (ln)": "10.1 ± 0.13"}
{"sequence": "AACGATATAGGTACTACACACATTATGTCATCCTAT [CACACA_site7205]", "gcPBM binding intensity (ln)": "11.2 ± 0.77"}
{"sequence": "ATTTATTTTCTGTGTACACATATGTTGGGTATTTTA [CACACA_site5902]", "gcPBM binding intensity (ln)": "11.7 ± 0.96"}
{"sequence": "AAAAAAAAAAAAAACACACAGAAATATATATATATT [CACACA_site832]", "gcPBM binding intensity (ln)": "9.82 ± 0.33"}
{"sequence": "ACTTATAAAATAACATGTACAAATATTTATTATATA [XGTACX_site133]", "gcPBM binding intensity (ln)": "11 ± 0.54"}
{"sequence": "TCATGTAGTAAAAACTGTACAAATTATTTATCATGT [XGTACX_site1727]", "gcPBM binding intensity (ln)": "11 ± 0.64"}
{"sequence": "AATGTAAAATATAAATGTACATATATATATATATAT [XGTACX_site5071]", "gcPBM binding intensity (ln)": "11 ± 0.45"}
{"sequence": "TATAATATATTTTAATGTACGTACATCCCGATTAAT [XGTACX_site7651]", "gcPBM binding intensity (ln)": "11.7 ± 0.86"}
{"sequence": "TTTATATGTATTAAGTGTACACATATAATGTGTTTG [XGTACX_site6629]", "gcPBM binding intensity (ln)": "11.5 ± 0.86"}
{"sequence": "TAAGGTTAAATAATATGTACATATTATTATATATAT [XGTACX_site6953]", "gcPBM binding intensity (ln)": "11.3 ± 0.72"}
{"sequence": "TATAGGTATGTATGTACACACAAAAAATGGAATATA [CACACA_site7704]", "gcPBM binding intensity (ln)": "11.4 ± 0.76"}
{"sequence": "TTTTCCTTTCACAATGGTACACAAATATACATGCAA [XGTACX_site7244]", "gcPBM binding intensity (ln)": "11.2 ± 0.8"}
{"sequence": "TTTATATGTTTTAAGTGTACACATATAATGTATTTT [XGTACX_site3069]", "gcPBM binding intensity (ln)": "11.6 ± 0.91"}
{"sequence": "TTATTTTCAAAATGTTGTACACACAAAAAAAAAAAA [XGTACX_site3151]", "gcPBM binding intensity (ln)": "11.4 ± 0.93"}
{"sequence": "ATTAAATACATTAACACACACACAAATAAATACATA [CACACA_site5583]", "gcPBM binding intensity (ln)": "10.2 ± 0.25"}
{"sequence": "ATTTTGTTCGAAAGGTGTACATATACAAAAATTATG [XGTACX_site957]", "gcPBM binding intensity (ln)": "11.7 ± 1"}
{"sequence": "AATACATGAATATGTAGTACAGAAAAAAAAAATATA [XGTACX_site1945]", "gcPBM binding intensity (ln)": "11.7 ± 0.95"}
{"sequence": "TATTCCCCCCAACACACACACACACCGACATACCAC [CACACA_site8723]", "gcPBM binding intensity (ln)": "11.8 ± 1.1"}
{"sequence": "TTTTAAAGTTGTGAGCTTCATTTTTATTTATATGTA [CACACA_negctrl_site1505]", "gcPBM binding intensity (ln)": "9.87 ± 0.057"}
{"sequence": "AACAGATAAAAGGGTACACACATATATACCTGTACA [CACACA_site4285]", "gcPBM binding intensity (ln)": "11.7 ± 0.99"}
